{
  "source": "PubChem BioAssay (Tox21)",
  "note": "Active and inactive are the calls of the source. The call rests on the fitted dose curve; in most records, active means well fitted curve in the direction sought with a large enough effect in the repeat runs; inconclusive means weak or mixed curves; inactive means flat fitted curve, though single readings scatter. On the % scale 0 is the no-effect control and ±100 the full control effect.",
  "data": [
    {"experiment": "qHTS assay to test for compound auto fluorescence at 590 nm (red) in HepG2 cells (AID 720674)", "details": "HepG2 autofluorescence, red 540/590 nm, 1 h; series mostly up to 91.3 µM; fluorescence, relative to Rose Bengal: at the top concentration", "description": "U.S. Tox21 Program National Center for Advancing Translational Sciences [NCATS] NIH Chemical Genomics Center [NCGC] U.S. Environmental Protection Agency [EPA] National Institutes of Environmental Health Sciences [NIEHS] National Toxicology Program [NTP] U.S. Food and Drug Administration [FDA] Tox21 Assay Overview: Compound auto fluorescence often interferes with screening of the compound library against various biological targets and signaling pathways. Some of these compounds may have fluorophoric properties. Such properties may interfere with the assay outputs resulting in false positives and/or negatives. To decrease such complications and ensure the compound activities are relevant in terms of biological response, the Tox21 10K compound library was screened for auto fluorescence. From the fluorophores used as reporter signals in our screening assays, the auto fluorescence equivalencies of compounds against three fluorophores have been evaluated: Triamterene, Fluorescein and Rose Bengal sodium for blue, green and red fluorescence, respectively. The fluorescence intensities were measured using Excitation/Emission wavelengths at 405/460nm, 485/535nm and 540/590nm for blue, green and red labels, respectively. This assay includes the red fluorescence data.\nTox21 Assay Protocol Summary: 2,000 HepG2 cells in 5 uL of culture medium (MEM containing 10% FBS) per well were dispensed into black wall/clear bottom 1536-well plates using a Multidrop Combi Dispenser (ThermoFisher Scientific, Waltham, MA). The assay plates were incubated overnight at 37 C to allow cell attachment to the well bottom, followed by the transfer of 23 nL compound or DMSO vehicle by a pintool work station (Kalypsys , San Diego, CA). After the assay plates were incubated for 1 hr at 37 C and 5% CO2, fluorescence intensities in the assay plates were measured by an Envision (PerkinElmer, Shelton, CT) plate reader using three labels for measuring blue, green and red fluorescence at […] 460, 535 and 590 nm respectively.", "values": [
      {"smiles": "CCc1cc(Cl)c(OC)c(C(=O)NC[C@@H]2CCCN2CC)c1O", "outcome": "inactive"},
      {"smiles": "C=CCCC=C", "fluorescence, relative to Rose Bengal": "-0.0212% [at 95.7 µM] (inactive)"},
      {"smiles": "O=C1CCC(C2CCCCC2)CC1", "fluorescence, relative to Rose Bengal": "-0.148% (inactive)"},
      {"smiles": "Cc1cc2nc(N)sc2cc1C", "fluorescence, relative to Rose Bengal": "-0.178% (inactive)"},
      {"smiles": "CCOC(=O)CS", "fluorescence, relative to Rose Bengal": "0.279% [at 95.7 µM] (inactive)"},
      {"smiles": "COC(=O)c1ccc2cc(C(=O)OC)ccc2c1", "fluorescence, relative to Rose Bengal": "0.064% [at 18.6 µM] (inactive)"},
      {"smiles": "CCN[C@H]1CN(CCCOC)S(=O)(=O)c2sc(S(N)(=O)=O)cc21", "fluorescence, relative to Rose Bengal": "-0.145% [at 18.6 µM] (inactive)"},
      {"smiles": "Cc1c(-c2ccccc2)oc2c(C(=O)OCCN3CCCCC3)cccc2c1=O", "fluorescence, relative to Rose Bengal": "0.822% [at 18.6 µM] (inactive)"},
      {"smiles": "CN1CCN(C2=Nc3cc(F)ccc3Cc3ccccc32)CC1", "fluorescence, relative to Rose Bengal": "-0.171% [at 46 µM] (inactive)"},
      {"smiles": "OCCN1CCN(CCO)CC1", "fluorescence, relative to Rose Bengal": "-0.106% [at 95.7 µM] (inactive)"},
      {"smiles": "C[C@@H](N)C(=O)O", "fluorescence, relative to Rose Bengal": "0.339% [at 46 µM] (inactive)"},
      {"smiles": "CCCCNc1ccc(C(=O)OCCN(CC)CC)cc1", "fluorescence, relative to Rose Bengal": "-0.238% [at 46 µM] (inactive)"},
      {"smiles": "c1ccc(CN(CC2=NCCN2)c2ccccc2)cc1", "fluorescence, relative to Rose Bengal": "-0.0727% [at 46 µM] (inactive)"},
      {"smiles": "O=C(O)CN(CCN(CC(=O)O)CC(=O)O)CCN(CC(=O)O)CC(=O)O", "fluorescence, relative to Rose Bengal": "-0.136% [at 46 µM] (inactive)"},
      {"smiles": "CCCCC1CCC(=O)O1", "note": "(stereo not given)", "fluorescence, relative to Rose Bengal": "0.0011% (inactive)"},
      {"smiles": "CC(C)C1=CC2=CC[C@@H]3[C@](C)(CCC[C@@]3(C)C(=O)O)[C@H]2CC1", "outcome": "inactive"},
      {"smiles": "CCCCc1ccc2nc(NC(=O)OC)[nH]c2c1", "fluorescence, relative to Rose Bengal": "-0.46% [at 18.6 µM] (inactive)"},
      {"smiles": "CC(=O)N[C@@H](CC(C)C)C(=O)O", "fluorescence, relative to Rose Bengal": "-0.0978% [at 46 µM] (inactive)"},
      {"smiles": "CN(C)CC[C@@H](c1ccc(Cl)cc1)c1ccccn1", "fluorescence, relative to Rose Bengal": "-0.17% [at 46 µM] (inactive)"},
      {"smiles": "CC(C)O", "outcome": "inactive"},
      {"smiles": "CCCCOc1cc(C(=O)NCCN(CC)CC)c2ccccc2n1", "fluorescence, relative to Rose Bengal": "-0.403% [at 18.6 µM] (inactive)"},
      {"smiles": "O=c1[nH]c(=O)n([C@H]2C[C@H](O)[C@@H](CO)O2)cc1C(F)(F)F", "fluorescence, relative to Rose Bengal": "0.142% [at 46 µM] (inactive)"},
      {"smiles": "CN1CCC[C@@H]1Cc1c[nH]c2ccc(CCS(=O)(=O)c3ccccc3)cc12", "fluorescence, relative to Rose Bengal": "-0.692% [at 46 µM] (inactive)"},
      {"smiles": "CCCc1c2oc(C(=O)O)cc(=O)c2cc2c(=O)cc(C(=O)O)n(CC)c12", "fluorescence, relative to Rose Bengal": "0.0307% [at 46 µM] (inactive)"},
      {"smiles": "O=C1C=CC(=O)O1", "fluorescence, relative to Rose Bengal": "0.06% [at 95.7 µM] (inactive)"},
      {"smiles": "COc1cc(Cl)ccc1Cl", "fluorescence, relative to Rose Bengal": "-0.0123% [at 95.7 µM] (inactive)"},
      {"smiles": "CC(C)(C)C1CCCCC1=O", "note": "(stereo not given)", "fluorescence, relative to Rose Bengal": "-0.0389% (inactive)"},
      {"smiles": "NC/C=C/C(=O)O", "fluorescence, relative to Rose Bengal": "-0.0699% [at 46 µM] (inactive)"},
      {"smiles": "CCCCC(=O)O[C@]1(C(=O)CO)[C@H](C)C[C@H]2[C@@H]3CCC4=CC(=O)C=C[C@]4(C)[C@@]3(F)[C@@H](O)C[C@@]21C", "fluorescence, relative to Rose Bengal": "0.001% [at 46 µM] (inactive)"},
      {"smiles": "Nc1cccc(S(=O)(=O)O)c1", "fluorescence, relative to Rose Bengal": "0.0386% (inactive)"},
      {"smiles": "O=C1CCCCCCCCCCC(=O)OCCO1", "fluorescence, relative to Rose Bengal": "0.0025% (inactive)"},
      {"smiles": "Cc1ccccc1C(=O)Nc1ccc(C(=O)N2CCCC(O)c3cc(Cl)ccc32)c(C)c1", "note": "(stereo not given)", "fluorescence, relative to Rose Bengal": "-0.577% [at 46 µM] (inactive)"},
      {"smiles": "CCCCCCCOC(=O)CCC", "fluorescence, relative to Rose Bengal": "-0.0372% (inactive)"},
      {"smiles": "Nc1ccc2ccccc2c1S(=O)(=O)O", "fluorescence, relative to Rose Bengal": "0.12% [at 95.7 µM] (inactive)"},
      {"smiles": "CCCCCCCCCC#N", "fluorescence, relative to Rose Bengal": "-0.106% (inactive)"},
      {"smiles": "C[C@@H]1CN(c2c(F)c(N)c3c(=O)c(C(=O)O)cn(C4CC4)c3c2F)C[C@H](C)N1", "fluorescence, relative to Rose Bengal": "-0.108% [at 46 µM] (inactive)"},
      {"smiles": "CC[C@H]1CC[C@H](NCc2cc3c(cc2OC)[C@H]2C[C@H]2C(=O)N3C)[C@H](c2ccccc2)N1", "fluorescence, relative to Rose Bengal": "0.156% (inactive)"},
      {"smiles": "CCCCCCC", "fluorescence, relative to Rose Bengal": "0.212% [at 95.7 µM] (inactive)"},
      {"smiles": "CC/C=C\\CCOC(=O)CCCCC", "fluorescence, relative to Rose Bengal": "-0.396% (inactive)"},
      {"smiles": "CCOC(=O)C1CC(=O)C(=C(O)C2CC2)C(=O)C1", "note": "(stereo not given)", "fluorescence, relative to Rose Bengal": "-0.131% (inactive)"}
    ]}
  ]
}
